Inconclusive results are not listed. The source made the active and inactive calls. Unless noted, how the calls were made is not given here.

The nature of experiment [1]: qHTS profiling of the MIPE4 collection as inhibitors of Plasmodium falciparum (3D7) proliferation (AID 743344).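 Further: scaled between DMSO vehicle wells and 0.29 µM artemisinin as full inhibition.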 Particulars: P. falciparum 3D7 in erythrocytes, SYBR Green DNA fluorescence, 72 h; at 28.5 µM unless noted. The procedure, abridged:
(§1)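 Parasite DNA was quantified by SYBR Green I fluorescence (ex 485, em 535 nm) after overnight lysis in saponin/Triton buffer at room temperature. Cultures at 0.3% parasitemia and 2.5% hematocrit were first exposed to compound for 72 h at 37 C; signals were normalised to artemisinin (0.29 uM) and vehicle wells.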

Experiment [2] is described as follows: qHTS profiling of the MIPE4 collection as inhibitors of Plasmodium falciparum (DD2) proliferation (Rep 2) (AID 743346). The following applies: P. falciparum Dd2 in erythrocytes, SYBR Green DNA, 72 h; at 28.5 µM unless noted. The procedure, abridged:
as §1
On the technique in general: In qHTS, concentration-response curves come from the screen itself.

The nature of experiment [3]: qHTS profiling of the MIPE4 collection as inhibitors of Plasmodium falciparum (HB3) proliferation (AID 743347).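 Further: plate controls were DMSO vehicle wells for no effect and artemisinin wells for full effect.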 The following applies: P. falciparum HB3 in erythrocytes, SYBR Green DNA, 72 h; at 28.5 µM unless noted. The procedure, abridged: as §1
A short description of experiment [4]: High-throughput drug toxicity screening in the BPDCN cell line Gen2.2 (AID 1224824).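 Further: cells exposed to compounds for 48 h before reading.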 The following applies: Gen2.2 BPDCN cells; at 45.8 µM (top of the series) unless noted. The procedure, abridged: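 CellTiter-Glo luminescence read after 48 h compound exposure at 37 C defines viability; percent activity set with DMSO as 100% and bortezomib (9.2 uM final) as 0%. 500 exponentially growing cells per well, RPMI plus 10% FBS.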

A short description of experiment [5]: qHTS assay for measurement of the activity of small molecule inhibitors on Zika virus induced Caspase-3 activity in human astrocytoma cells (AID 1224859; active means well fitted curve in the direction sought with a large enough effect; an effect the other way counts as inactive or inconclusive;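 further: plate controls were ZIKV-infected untreated cells for no effect and uninfected cells for full effect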). The procedure, abridged:
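Luminescence read-out (Caspase-Glo 3/7, 30 min RT) of caspase activity in SNB-19 cells infected 6 h with ZIKV, 2 FFU/cell, after 1 h compound pretreatment; % inhibition from induction normalised to uninfected (0%) and infected (100%) wells.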

Experiment [6] in a line: qHTS Screen of the MIPE 4.0 Collection Against Ewings Sarcoma (RDES) (AID 1259252; active means well fitted curve in the direction sought with a large enough effect; an effect the other way counts as inactive or inconclusive; further: nearly all actives have a fitted effect of over 35% in size; further: potency means the concentration at half of the fitted maximal effect). The procedure, abridged:
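Compound titrations go onto adherent log-phase cells 4 h after seeding, incubate 48 h at 37C, then CellTiter-Glo luminescence reports viability relative to DMSO and cell-free controls.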

Experiment [7] can be described thus: qHTS profiling for inhibitors of Plasmodium falciparum (HB3) proliferation (AID 743324; active means well fitted curve in the direction sought with a large enough effect; an effect the other way counts as inactive or inconclusive;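 further: 100% = DMSO vehicle wells and 0% = artemisinin-treated control wells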). The following applies: Plasmodium falciparum HB3 blood-stage proliferation; at 28.7 µM (top of the series) unless noted. The procedure, abridged:
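SYBR Green fluorescence (485 ex/535 em) of lysed cultures, incubated overnight at room temperature in the dark, quantifies parasite DNA. Infected erythrocytes at 0.3% parasitemia and 2.5% hematocrit were exposed 72 h; values normalized to DMSO and 0.29 uM artemisinin controls.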

Experiment [8] in a line: qHTS profiling of the MIPE4 collection as inhibitors of Plasmodium falciparum (DD2) proliferation (AID 743345). Particulars: P. falciparum Dd2 in erythrocytes, SYBR Green DNA, 72 h; at 28.5 µM unless noted. The procedure, abridged: as §1
A short description of experiment [9]: qHTS assay for measurement of the activity of small molecule inhibitors on Zika virus induced Caspase-3 activity in human iPSC derived neural progenitor cells (hNPCs) (AID 1224857; active means well fitted curve in the direction sought with a large enough effect; an effect the other way counts as inactive or inconclusive; further: % of control where 0% means no effect; nearly all actives have a fitted effect of over 65% in size). The procedure, abridged: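 hNPCs seeded 350 cells/well, cultured 16–20 h; compounds added 1 h before ZIKV (2 FFU/cell), 37 C 6 h. Caspase-Glo 3/7 luminescence after 30 min RT; % inhibition from induction scaled to uninfected (0%) and infected (100%) wells.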

`Cc1cc(-c2ncc(CC(=O)Nc3ccc(-c4cnccn4)cn3)cc2C)ccn1`: in experiment [1], the parasite growth, % of DMSO control was 36.5%. The molecule also displayed a parasite growth, % of control (lower = inhibition) in experiment [2] of 71.8%. In experiment [3], this molecule displayed a growth, % of control of 52.1%. For the same molecule, the cell viability, % of control (lower = more cytotoxic) in [4] is 267%. Moreover, the Potency entry in experiment [5] is “inactive”. The Potency in [6] was 16.6 µM (active).

The molecule `NC(=O)c1ccc(N(C(N)=O)c2c(F)cccc2F)nc1-c1ccc(F)cc1F` gave a remaining proliferation (% of control), lower = more inhibition in [7] of 85.6%. For the same molecule, the parasite growth, % of DMSO control in [1] was determined as 79.5%. Moreover, the parasite growth remaining, % of DMSO control (lower = more inhibition) in experiment [8] was determined as 104%. The growth, % of control in experiment [3] amounted to 78.7%. Besides, the cell viability, % of control (lower = more cytotoxic) in experiment [4] was determined as 215%. The Potency entry in experiment [9] and in [5] was “inactive” each time.

As for `CN[C@H]1[C@@H](O[C@@H]2[C@H](O[C@@H]3[C@@H](O)[C@@H](O)[C@@H](N=C(N)N)[C@@H](O)[C@@H]3N=C(N)N)O[C@H](C)[C@@]2(O)C=O)O[C@@H](CO)[C@@H](O)[C@H]1O`, in experiment [1], the parasite growth, % of DMSO control was found to be 99% [at 9.64 µM]. The parasite growth remaining, % of DMSO control (lower = more inhibition) in [8] is 94.4% [at 9.64 µM]. In [2], the parasite growth, % of control (lower = inhibition) was found to be 87.4% [at 9.64 µM]. In [3], the growth, % of control was 89.1% [at 9.64 µM]. Moreover, in experiment [4], the cell viability, % of control (lower = more cytotoxic) was found to be 122% [at 15.3 µM]. Also, the Potency result in experiment [9], in experiment [5] and in [6] was “inactive” each time.

In experiment [7], `OCCn1cc(-c2ccc3c(c2)CCC3=NO)c(-c2ccncc2)n1` registered a remaining proliferation (% of control), lower = more inhibition of 73.4%. The molecule also yielded a parasite growth, % of DMSO control in [1] of 67.4%. Further, the parasite growth, % of control (lower = inhibition) in [2] was 74.7%. The growth, % of control in [3] was determined as 89.4%. For the same molecule, the cell viability, % of control (lower = more cytotoxic) in [4] amounted to 4.73%. Also, the Potency entry in experiment [9] and in experiment [5] was “inactive” throughout. For the same molecule, the Potency in experiment [6] is 26.4 µM (active).

For the molecule `C[C@@H]1C[C@H]2[C@@H]3CCC4=CC(=O)C=C[C@]4(C)[C@@]3(F)[C@@H](O)C[C@]2(C)[C@@]1(O)C(=O)CO`, the parasite growth, % of DMSO control in experiment [1] was 55.8%. Besides, in [8], the parasite growth remaining, % of DMSO control (lower = more inhibition) was 90.6%. In experiment [2], the parasite growth, % of control (lower = inhibition) was determined as 60.4%. The growth, % of control in experiment [3] worked out at 9.35%. Further, the cell viability, % of control (lower = more cytotoxic) in experiment [4] is 184%. In addition, the Potency result in [9], in experiment [5] and in experiment [6] was “inactive” in each case.

The molecule `NC1(C(=O)N[C@@H](CCO)c2ccc(Cl)cc2)CCN(c2ncnc3[nH]ccc23)CC1` displayed a parasite growth, % of DMSO control in experiment [1] of 32.2%. Further, the parasite growth remaining, % of DMSO control (lower = more inhibition) in experiment [8] was 85.9%. Also, the parasite growth, % of control (lower = inhibition) in experiment [2] came to 24.5%. Besides, the growth, % of control in experiment [3] came out at 97.9%. The cell viability, % of control (lower = more cytotoxic) in experiment [4] turned out to be 6.91%. In addition, the Potency entry in experiment [9] is “inactive”. Further, the Potency in [6] is 3.72 µM (active).

In the case of `CC1=C(C(=O)Nc2cc3cn[nH]c3cc2F)C(c2ccc(C(F)(F)F)cc2)CC(=O)N1` (centres undefined), in [1], the parasite growth, % of DMSO control is 5.13%. Moreover, the parasite growth, % of control (lower = inhibition) in experiment [2] was 7.16%. Besides, the growth, % of control in experiment [3] was determined as 5.72%. In addition, in experiment [4], the cell viability, % of control (lower = more cytotoxic) amounted to 88.7%. Further, the Potency entry in [9] and in experiment [5] was “inactive” in each case.

In the case of `C[C@H](c1ccc(F)cc1CCCC(=O)O)N(c1cc(F)ccc1F)S(=O)(=O)c1ccc(Cl)cc1`, the parasite growth, % of DMSO control in [1] amounted to 48.3%. In addition, the parasite growth remaining, % of DMSO control (lower = more inhibition) in experiment [8] worked out at 42.9%. In experiment [3], this molecule returned a growth, % of control of 47.7%. Besides, the cell viability, % of control (lower = more cytotoxic) in experiment [4] stood at 144%. Further, the Potency entry in [9] and in experiment [5] was “inactive” throughout. Besides, the Potency in experiment [6] is 18.7 µM (active).

Molecule `CC[C@]1(O)C[C@H]2CN(CCC3=c4ccccc4=N[C]3[C@@](C(=O)OC)(c3cc4c(cc3OC)N(C)[C@H]3[C@@](O)(C(N)=O)[C@H](O)[C@]5(CC)C=CCN6CC[C@]43[C@@H]65)C2)C1` registered a parasite growth, % of DMSO control in experiment [1] of 18.7%. In addition, in [8], the parasite growth remaining, % of DMSO control (lower = more inhibition) turned out to be 14.1%. The parasite growth, % of control (lower = inhibition) in [2] is 35%. Further, the growth, % of control in [3] was 17.4%. Moreover, the cell viability, % of control (lower = more cytotoxic) in experiment [4] was determined as 14.7%. The Potency result in [9] and in experiment [5] was “inactive” in each case. Further, the Potency in [6] is 0.0033 µM (active).

On to `CN1C(=O)C[C@H](C(=O)N[C@@H](Cc2cnc[nH]2)C(=O)N2CCC[C@@H]2C(N)=O)NC1=O`, for which, in experiment [8], the parasite growth remaining, % of DMSO control (lower = more inhibition) was 33.3%. For the same molecule, the cell viability, % of control (lower = more cytotoxic) in experiment [4] came out at 61%. Further, the Potency result in experiment [9] and in [5] was “inactive” throughout.

`CCC(=C(c1ccc(O)cc1)c1ccc(OCCNC)cc1)c1ccccc1`: the parasite growth remaining, % of DMSO control (lower = more inhibition) in experiment [8] was 15.1%. This molecule also showed a parasite growth, % of control (lower = inhibition) in [2] of 13.1%. Besides, the growth, % of control in [3] was determined as 3.87%. The cell viability, % of control (lower = more cytotoxic) in [4] was 16.9%. Moreover, the Potency result in experiment [5] is “inactive”.

For the molecule `CCC[C@H](N[C@@H](C)C(=O)N1[C@@H]2CCCC[C@H]2C[C@H]1C(=O)O)C(=O)OCC`, the parasite growth, % of DMSO control in experiment [1] is 69%. The parasite growth remaining, % of DMSO control (lower = more inhibition) in experiment [8] came out at 77.5%. Moreover, in [2], the parasite growth, % of control (lower = inhibition) is 41.1%. In addition, the growth, % of control in experiment [3] was found to be 98.7%. Further, the cell viability, % of control (lower = more cytotoxic) in [4] was 64.1%. Besides, the Potency result in experiment [9], in [5] and in experiment [6] was “inactive” in each case.

For the molecule `COc1cc2c(cc1OC)CC(=O)N(CCCN(C)C[C@H]1Cc3cc(OC)c(OC)cc31)CC2`, the remaining proliferation (% of control), lower = more inhibition in experiment [7] came to 77.1%. Moreover, the parasite growth, % of control (lower = inhibition) in [2] amounted to 55.5%. The molecule also showed a growth, % of control in experiment [3] of 79.8%. In addition, the cell viability, % of control (lower = more cytotoxic) in experiment [4] was determined as 163%. The Potency entry in [9] and in experiment [5] was “inactive” each time.

For `CC(C)CN(C[C@@H](O)[C@H](Cc1ccccc1)NC(=O)O[C@H]1CO[C@H]2OCC[C@H]21)S(=O)(=O)c1ccc(N)cc1`, the parasite growth, % of DMSO control in experiment [1] stood at 42.7%. For the same molecule, the parasite growth remaining, % of DMSO control (lower = more inhibition) in [8] was determined as 19.4%. Moreover, the growth, % of control in experiment [3] was determined as 8.15%. In experiment [4], the cell viability, % of control (lower = more cytotoxic) stood at 118%. The Potency result in experiment [5] is “inactive”. The Potency in experiment [6] is 2.09 µM (active).

The record behind these values is PubChem BioAssay (NCATS).
